In the library only some 5.7% were active in any assay of this set; here they are far more common.
HT1080 IDH1KD tx: toxicity to HT-1080 IDH1 knockdown cells (counter line); HT-1080 IDH1 knockdown viability, ATP luminescence, 48 h; Potency, µM (series often up to 46.1 µM), without a hit: at the highest dose activity, negative = toxicity, actives largely listed as cytotoxic; 2% of 360,000 active; AID 686971;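 also: 0% = DMSO wells and -100% = cell-free medium wells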
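% activity derives from luminescence (CellTiter-Glo), normalised to DMSO and no-cell wells. HT-1080-IDH1KD cells, 750/well, had 48 h compound exposure at 37 °C.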
KB-3-1 cytotox: kills parental KB-3-1 adenocarcinoma cells | AID 1347075 | 1.4% of 400,000 active | KB-3-1 viability, CellTiter-Glo ATP luminescence, 72 h | Potency, µM (series often up to 46.1 µM), hits mostly cytotoxic; also: nearly all actives have a fitted effect of over 60% in size
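KB-3-1 cells, DMEM (no phenol red) + 10% FBS; compound by pin transfer, 72 h, 37 °C. Readout: CellTiter-Glo luminescence after 10 min. Data normalized, curve-fitted.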
KB-V1 MDR tox: KB-V1 MDR subline cytotoxicity; KB-V1 MDR cells viability, CellTiter-Glo, 72 h; Potency, µM (series often up to 46.1 µM), most hits filed as cytotoxic; 3.4% of 400,000 active; also: nearly all actives have a fitted effect of over 60% in size
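In this primary screen, KB-V1 cells overexpressing P-gp are incubated with library compounds (lowest to highest concentration) for 72 h at 37 degrees C before a luminescent ATP viability read.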
HT1080NT lethal: kills 2HG-producing HT-1080-NT fibrosarcoma cells. 1.6% of 360,000 active. Potency, µM (doses to about 46.1 µM), inactives show at the highest dose activity, negative = less viability, usual class: cytotoxic. HT-1080-NT fibrosarcoma viability, CellTiter-Glo ATP luminescence, 48 h;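 also: NT is the 2HG producing partner of a matched IDH1 knockdown line; 0% = DMSO-treated cells and -100% = media-only wells without cells; nearly all actives have a fitted effect of over 55% in size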
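HT-1080-NT; 750 cells/well; 5% FBS RPMI; 48 h compound, 37 degrees C; CellTiter-Glo luminescence; curve fitting and curve-class assignment.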
Starred values were filed as active, the others as inactive; i = inactive; ? = inconclusive; / = no result given. Calls follow the shape of the dose curve; as a rule, active = well fitted curve in the direction sought with a large enough effect; inconclusive = small, poorly fitted or top-dose-only effect, or another doubt; inactive = no such curve, though single readings can be large; an effect the other way counts as inactive or inconclusive. Unless noted, % is scaled to controls: 0 for no effect and ±100 for the full control effect; potency is read from the fitted curve at half-maximal effect.

SMILES	HT1080 IDH1KD tx	KB-3-1 cytotox	KB-V1 MDR tox	HT1080NT lethal
CC(C)Nc1cccc(S(=O)(=O)N2CCCN(S(=O)(=O)c3ccc4c(c3)OCCO4)CC2)c1	/	i	i	/
Cc1ccccc1N1C(=O)C(Oc2ccc(Cl)cc2)C1CNC(C)(C)C (stereo unspecified)	-10%	i	5.8µM*	-12%
Cc1ccc(-c2nnn(CC(=O)N(CC(=O)NC3CCCCC3)c3ccc(F)c(Cl)c3)n2)o1	18µM*	?	?	?
O=C(CN(Cc1ccccc1Cl)C(=O)c1ccc(CN2CCOCC2)o1)NCc1ccccc1	4%	i	12µM*	3%
O=C(CCl)Nc1cccc(-c2cnc3ccccc3n2)c1	?	10µM*	13µM*	?
CC(=O)Nc1cccc(NC(=O)c2cccc(S(=O)(=O)N3CCN(Cc4ccccc4)CC3)c2)c1	0%	i	i	-1%
CCOC(=O)c1c(NC(=O)C(C)Sc2cn(CCNC(=O)c3ccc(OC)cc3)c3ccccc23)sc2c1CCC2 (stereo unspecified)	/	i	i	/
CCCOc1ccc(CNC(=O)c2ccc(C)c(-n3c(C)nc4cccnc43)c2)cc1	/	i	i	/
Cc1cccc(NC(=O)Cn2nnc3sc4c(c3c2=O)CC(C)(C)OC4)c1	0%	i	i	3%
CN(C)c1ccc(C(=O)NCC(c2cccs2)N2CCOCC2)cc1 (stereo unspecified)	3%	i	i	5%
CC1CCc2nc(NC(=O)CN3CCN(c4ccc(F)cc4)CC3)sc2C1 (stereo unspecified)	6%	i	i	1%
Cc1nc(Nc2nc3c(c(=O)[nH]2)CCC3)nc2ccccc12	?	5.8µM*	?	?
Cc1nnc(SCc2cc(=O)[nH]c(/N=C(\N)Nc3ccccc3)n2)s1	18µM*	?	?	?
O=C(Nc1ccc(Br)cn1)c1cnn2c1NC(=C1CC1)C=C2C(F)F	/	?	i	/
c1ccc2c(c1)CCN(c1ncnc3nc[nH]c13)C2	11%	?	i	15%
CCOc1cc(N2CCOCC2)c(OCC)cc1NC(=O)c1cccc(S(=O)(=O)N2CC(C)OC(C)C2)c1 (stereo unspecified)	2%	i	i	-1%
Cc1ccccc1NC(=O)c1ccc([N+](=O)[O-])o1	26µM*	i	i	-25%
CCOC(=O)c1c(NC(=O)c2cc(CC)on2)sc(C)c1C	/	i	?	/
O=C(COc1ccccc1)NNc1c2ccccc2nc2ccccc12	?	i	18µM*	-30%
Cc1nc(-c2cccnc2)sc1C(=O)Nc1ccc(C(F)(F)F)cc1	-11%	i	?	-1%
COc1cc(/C=N/Nc2nncn2/N=C/c2ccc(O)c(OC)c2)ccc1O	15µM*	i	23µM*	21µM*
Cc1cc(C)nc(N2CCCC(C(=O)NC(C)CCc3ccco3)C2)n1 (stereo unspecified)	12%	i	10µM*	-4%
O=c1[nH]cnc2cc(-c3ccccc3)sc12	1%	16µM*	6.5µM*	0%
COc1ccc(Nc2ccnc3ccccc23)cc1	-23%	i	?	-15%
Cc1ccc(Cl)cc1-n1ncc2c(NC3CCCCCC3)ncnc21	/	21µM*	?	/
SMILES	HT1080 IDH1KD tx	KB-3-1 cytotox	KB-V1 MDR tox	HT1080NT lethal
O=c1c([N+](=O)[O-])c(O)c2ccccc2n1Cc1ccccc1	0%	i	i	-3%
COc1cc(NC(=O)Nc2nc(C(N)C3CCCCC3)cs2)cc(OC)c1OC (stereo unspecified)	21µM*	?	i	-77%
OC(COC(c1ccc(F)cc1)c1ccc(F)cc1)CN1CCc2ccccc2C1 (stereo unspecified)	-13%	i	16µM*	-2%
O=C(CC1C[C@H](C(=O)N2CCCCC2)[C@@]2(CCc3ccccc3)c3[nH]c4ccccc4c3CCN2C1=O)NCCc1ccccn1 (stereo partly specified)	7%	?	12µM*	9%
CC(/C=C/c1ccccc1F)=N\NC(=O)c1ccc(Cl)cc1	7.3µM*	i	i	4.6µM*
COc1cccc(CN2CCN(c3nc4nonc4nc3N3CCCCC3)CC2=O)c1	-1%	i	?	7%
O=C(c1cc2ncc(CCCl)cn2n1)N1CCCCCC1	4%	i	i	8%
O=C(NCCSc1c(-c2ccc(Br)cc2)[nH]c2ccccc12)c1ccc(S(=O)(=O)N2CCOCC2)cc1	/	i	i	/
C[C@]12CC[C@@H]3c4ccc(O)cc4CC[C@H]3[C@@H]1CC[C@@H]2OC(=O)CCC(=O)O	-8%	i	?	-34%
O=C(Nc1ncccc1O)c1ccc2c(c1)OCCO2	-3%	4.1µM*	?	-9%
COc1ccc(C)cc1NC(=O)c1cnc2ccc(C)cn2c1=O	/	i	i	/
CCn1c2ccccc2c2cc(NC(=O)CSc3nnc(-c4cccc(F)c4)o3)ccc21	?	7.3µM*	12µM*	13µM*
Cc1csc2nc(-c3cccc(NC(=O)c4c(F)cccc4F)c3)cn12	/	i	i	/
CCOC(=O)Cn1c(S(=O)(=O)Cc2cccc(F)c2)nc(-c2ccccc2)c1-c1ccccc1	7.1µM*	i	21µM*	-3%
C=C[C@@H]1c2cc(C)ccc2N(S(=O)(=O)c2ccc(C)cc2)[C@H](c2ccc(C(C)(F)F)cc2)C1(C#N)C#N	/	i	i	/
CCn1cc(Cl)c(C(=O)Nc2nccs2)n1	17%	i	i	13%
CC(C(=O)N1CCCCC1)N1CCN(S(=O)(=O)c2ccc(Cl)cc2)CC1 (stereo unspecified)	-3%	i	i	-3%
CCOc1ccc(-c2cc(C(=O)N3CCN(c4cccc(C(F)(F)F)c4)CC3)c3ccccc3n2)cc1	/	5.8µM*	?	/
COc1ccccc1CNC(=O)c1ccc(-c2nc(CN3CCc4ccccc43)c(C)o2)cc1	/	?	10µM*	/
Cc1nc2c(OCc3ccc(C(F)(F)F)cc3)cccn2c1N(C)CC1CC1	?	i	i	6.5µM*
CN1CCN(C(=S)Nc2cccc(Cl)c2)CC1	13%	i	13µM*	9%
COc1cc2c(cc1OC)C(c1ccc(-c3ccc(Cl)cc3Cl)o1)=NCC2	23µM*	23µM*	2.6µM*	?
COc1ccccc1CCNC(=O)C(=O)NCC1CCCN1S(=O)(=O)c1ccccc1 (stereo unspecified)	?	i	21µM*	?
O=C(Nc1nc(-c2cccs2)cs1)c1ccc(Cl)cc1	?	?	21µM*	?
COc1cc(OC)nc(C(NC(=O)C2CCN(Cc3c[nH]c4ccccc34)CC2)c2ccc(Cl)cc2)n1 (stereo unspecified)	-22%	?	?	5.8µM*

Screening data: PubChem BioAssay, National Center for Advancing Translational Sciences (NCATS)
